From PubChem BioAssay AID1063 (University of Pittsburgh Molecular Library Screening Center, 2008)
Among all 200,000 compounds or so, about 18,000 (9%) were called active. Only a selection was taken, and actives are over-represented in it overall. Unmarked numbers belong to inactive results. Rule as the data show it: active = inhibition above about 50%; inactive = the rest.

experiment: antileishmanial activity against promastigotes – primary screen (AID 1063); details: Leishmania major promastigotes, resazurin fluorescence viability; at 10 µM; active compounds read high;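 also: promastigotes grown with compound for 44 hours at 28 °C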

For `CC(C)(C)c1ccc(CN2C(=O)CN=C(c3ccccc3)c3ccccc32)cc1`, the inhibition was 97.3% (active).
With `CN1CCN(Cc2ccc(OC(F)(F)F)cc2)CC1` the inhibition was 90.4% (active).
With `Cc1cccc(OP(=O)(Oc2cccc(C)c2)OC(c2ccccc2)C(F)(F)F)c1` (stereo unspecified) the inhibition was 57.8% (active).
For `C[N+]12CN3CN(CN(C3)C1)C2`, the inhibition was 93.8% (active).
For `CC(C)Oc1cccc(C(=O)C2CCCN(C3CCOCC3)C2)c1` (stereo unspecified), the inhibition was 93.2% (active).
With `CCOC(=O)C1(Cc2ccc(Cl)cc2)CCN(C(C)CCn2cccn2)CC1` (stereo unspecified) the inhibition was 80.9% (active).
With `COc1cccc(N2C(=O)NC(=O)/C(=C\c3ccc([N+](=O)[O-])s3)C2=O)c1` the inhibition was 93.6% (active).
With `O=C1NC(=O)N(c2ccccc2)C(=O)/C1=C/c1ccc([N+](=O)[O-])s1` the inhibition was 93.8% (active).
For `CCOC(=O)C(O)(c1ccc(NC(=O)c2ccco2)c(OC)c1)C(F)(F)F` (stereo unspecified), the inhibition was 73.8% (active).
For `Cc1ccc(-n2c(C)cc(/C=C3\C(=O)NC(=O)N(C)C3=O)c2C)cc1C`, the inhibition was 58% (active).
With `Cc1ccnc(-n2c(C)cc(/C=C3\C(=O)NC(=S)N(C)C3=O)c2C)c1` the inhibition was 70% (active).
In the case of `O=C(CCN1CCCCC1)NCC(=O)Nc1ccc(Br)cc1C(=O)c1ccccc1`, the inhibition is reported as 91.4% (active).
For `Cc1ccsc1C(=O)C1CCCN(Cc2ccc(O)cc2)C1` (stereo unspecified), the inhibition was 83.9% (active).
In the case of `CCOC(=O)c1c(N)n(Cc2ccccc2)c2nc3ccccc3nc12`, the inhibition is reported as 100% (active).
For `COc1cc(Cn2c(N)c(C(=O)NCc3ccco3)c3nc4ccccc4nc32)cc(OC)c1OC`, the inhibition was 100% (active).
For `COc1ccc(C(=O)C2CCCN(Cc3ccc(C)s3)C2)cc1OC` (stereo unspecified), the inhibition was 89.4% (active).
For `O=C(Cc1ccccc1)N1CCN(C2CCCCCC2)CC1`, the inhibition was 64.8% (active).
With `CC1=CC(=Cc2sc3ccccc3[n+]2C)C=C(C)O1` the inhibition was 100% (active).
In the case of `Cc1cc(C)cc(NC(=S)NC2CC3CCCC(C2)N3Cc2cccs2)c1` (stereo unspecified), the inhibition is reported as 87.3% (active).

Going from `CCN1CCN(c2ccc([N+](=O)[O-])cc2C#N)CC1` to `CN1CCN(c2cc(N3CCNCC3)ccc2[N+](=O)[O-])CC1`, the inhibition rises from 3.77% to 44%.

First: CN1CCN(Cc2ccccc2C(F)(F)F)CC1
Second: O=C(Cc1ccccc1[N+](=O)[O-])N1CCN(Cc2ccc3c(c2)OCO3)CC1
The inhibition of the first is lower: 0.79% for the first, 48% for the second.

Going from `CN(C)c1ccc(/C=C2\CC3C4CC=C5CC(O)CCC5(C)C4CCC3(C)C2=O)cc1` (stereo unspecified) to `OC1/C(=C/c2ccc(C(F)(F)F)cc2)N2CCC1CC2` (stereo unspecified), the inhibition falls from 37% to 0.72%.

Compared with `Cc1ccc(-n2c(-c3ccc([N+](=O)[O-])cc3)nc3ccccc3c2=O)cc1`, `Cc1ccc(-c2nc3ccccc3c(=O)n2-c2ccc(Br)cn2)cc1` is higher in inhibition: 0.86% for the first, 3.21% for the second.

First: CCN(CC)P(=O)(Oc1cccc(C)c1)N(CC)CC
Second: CCN(CC)c1ccc([N+](=O)[O-])c2cccnc12
The inhibition of the first is higher: 22.5% for the first, 9.8% for the second.

First: CCC(=O)CC(c1ccc([N+](=O)[O-])cc1)c1c(O)c2ccccc2oc1=O (stereo unspecified)
Second: C=CCN1C(=O)C2(C(C(=O)OCC)=C(N)Oc3c2c(=O)oc2ccccc32)c2ccccc21 (stereo unspecified)
The inhibition of the first is lower: -15.5% for the first, -6.93% for the second.

Going from `CN(C)c1nc(N(C)C)nc(N(C#N)CCCl)n1` to `CCN(N=Nc1nonc1OC)c1nonc1OC`, the inhibition rises from -4.48% to 0.16%.

Compared with `CC1CCCCN1Cc1cccnc1` (stereo unspecified), `c1cncc(CNCCc2c[nH]c3ccccc23)c1` is higher in inhibition: -6.9% for the first, 22.7% for the second.

First: COc1ccccc1N=Nc1c(O)[nH]c(=S)[nH]c1=O
Second: COc1ccccc1N=C1SCCCN1C
The inhibition of the first is higher: -4.5% for the first, -5.49% for the second.

First: CN(C)P(=S)(Nc1ccccc1)C(Cl)(Cl)Cl (stereo unspecified)
Second: COP(=O)(NS(=O)(=O)c1ccccc1)OC
The inhibition of the first is higher: 28.1% for the first, -6.48% for the second.

Going from `O=C(Nc1cccc(OC(=O)N2CCCCC2)c1)N1CCOCC1` to `O=C(OCCN1CCOCC1)C1(c2ccccc2)CCCC1`, the inhibition rises from 0.65% to 1.57%.

First: Cc1ccc(-c2nn(CCC#N)cc2C(=O)O)cc1C
Second: CCCn1c(C(=O)c2ccccc2OC)nc2ccccc21
The inhibition of the first is lower: -5.5% for the first, 15% for the second.

First: COC(=O)COc1cc(C)cc2oc(=O)c3c(c12)CCCC3
Second: COc1cc(-n2c(=S)[nH]c3ccc(C)cc3c2=O)c(Cl)cc1Cl
The inhibition of the first is lower: -6.35% for the first, 43.6% for the second.

Compared with `O=C(COC(=O)c1ccccc1)Nc1ccc(Cl)cc1C(=O)c1ccccc1`, `CN1CCN(C(=S)SCC(=O)Nc2ccc(Cl)cc2C(=O)c2ccccc2)CC1` is higher in inhibition: -3.5% for the first, 8.25% for the second.

Going from `CN(C)C(=O)Oc1ccc(OCc2cccc[n+]2C)cc1` to `O=C(COC(=O)Cc1ccccc1)Nc1ccc(F)cc1`, the inhibition rises from -6.21% to 0.24%.

Going from `CCOC(=O)C1(CCc2ccccc2)CCN(Cc2ccco2)CC1` to `N=c1ccccn1Cc1ccccc1`, the inhibition falls from 9% to -0.35%.

Compared with `CC(C)(C)[C@]1(O)C[C@@H]2OC(=O)C[C@@]23C(=O)O[C@@H]2OC(=O)[C@H](O)[C@]213`, `Cc1c(C(=O)O)cccc1-n1c(C)cc(/C=C2\C(=O)NC(=O)N(c3ccc4c(c3)OCO4)C2=O)c1C` is higher in inhibition: -6.51% for the first, 2.09% for the second.

Going from `CCCOC(=O)C1C2c3ccccc3C(c3ccccc32)C1C(=O)O` (stereo unspecified) to `CC[N+]1(C)CCCC(OC(=O)C(O)(c2ccccc2)c2ccccc2)C1` (stereo unspecified), the inhibition rises from -5.51% to -2.17%.

Compared with `CC(C(=O)Nc1ccc(Cl)cc1Cl)N1CC=C(c2ccccc2)CC1` (stereo unspecified), `O=C(CN1CCCCC1)Nc1ccc(Br)cc1C(=O)c1ccccc1Cl` is higher in inhibition: -2.71% for the first, 11.2% for the second.

Going from `O=C1NC(=O)N(c2ccc(F)cc2)C(=O)/C1=C/c1ccc2c(c1)CCCN2Cc1ccccc1` to `Cc1cccc(N2C(=O)NC(=O)/C(=C\c3cnn(-c4ccccc4)c3)C2=O)c1`, the inhibition falls from 7.8% to -2.18%.

First: COc1ccc(CN2C(=O)NC(=O)/C(=C\c3ccc(OC)c(OC)c3OC)C2=O)cc1
Second: Cc1cc(/C=C2/C(=O)NC(=O)N(Cc3ccco3)C2=O)c(C)n1-c1ccc(C(=O)O)cc1
The inhibition of the first is higher: -6.27% for the first, -6.68% for the second.

Going from `OCC#CC[N+]1(CC#Cc2ccccc2)CCCC1` to `CCC(=NCCc1ccccc1)c1c(O)n(C2CCCCC2)c(=O)[nH]c1=O`, the inhibition rises from -1.69% to 21%.

Going from `C=CCN(CC=C)C(=O)Nc1ccc(OCC)cc1` to `COc1ccc(C2N3CC(C)(C)CN23)cc1` (stereo unspecified), the inhibition rises from -9.24% to -5.78%.

Going from `O=C(NC(c1ccc(Cl)cc1)P(=O)(Oc1ccccc1)Oc1ccccc1)OCc1ccccc1` (stereo unspecified) to `C[C@@]1([C@@H](NP(=O)(c2ccccc2)c2ccccc2)c2ccccc2)C[C@H]1CCO`, the inhibition falls from 10.2% to -1.91%.

Compared with `CCCCC(=O)N/N=C/c1c(O)n(CC)c(=S)n(CC)c1=O`, `CN(C)CCCN=Cc1c(O)n(Cc2ccco2)c(=O)[nH]c1=O` is lower in inhibition: -5.9% for the first, -6.14% for the second.

Compared with `O=C(Nc1cccc2ccccc12)N1CCC2(CC1)OCCO2`, `O=C(C1CC(=O)N(C2CCCC2)C1)N1CCC2(CC1)OCCO2` (stereo unspecified) is lower in inhibition: 0.77% for the first, -6.1% for the second.

Going from `COC(=O)C(O)(c1ccc(NC(=O)c2ccco2)c(OC)c1)C(F)(F)F` (stereo unspecified) to `CCOC(=O)C(O)(c1ccc(N)c(OC)c1)C(F)(F)F` (stereo unspecified), the inhibition falls from -2.15% to -13.8%.

First: C=CCn1c(O)c(/C=N/N2CCOCC2)c(=O)[nH]c1=S
Second: CCOC(=O)c1c(N)n(CCN2CCOCC2)c2nc3ccccc3nc12
The inhibition of the first is lower: -4.94% for the first, 24.6% for the second.

Going from `Cc1ccccc1N1C(=O)NC(=O)/C(=C\c2cc(C)n(C)c2C)C1=O` to `Cc1cc(C=C2C(=O)NC(=O)NC2=O)c(C)n1-c1ccncc1`, the inhibition falls from 2.98% to 0.48%.

Going from `CC(=O)N(C1=NCCCS1)c1ccccc1F` to `O=C(Cn1c(=O)n(CC2CS2)c2ccccc21)N1CCCCC1` (stereo unspecified), the inhibition rises from -4.7% to 2.59%.

Going from `Cc1cccc(-n2c(O)c(C=NC34CN5CN(CN(C5)C3)C4)c(=O)[nH]c2=O)c1` to `O=c1[nH]c(=O)n(-c2ccccc2)c(O)c1C=NC12CN3CN(CN(C3)C1)C2`, the inhibition rises from -14.4% to -6.09%.

Compared with `O=c1c2ccccc2nc(-c2ccccc2)n1-c1ccccn1`, `CNP1(NC)=Nc2nn(-c3ccccc3)c(N)c2C(c2ccccc2)=N1` is lower in inhibition: -4.66% for the first, -6.36% for the second.

Going from `C[N+]1(C)CCOC(O)(c2ccc(-c3ccc(C4(O)C[N+](C)(C)CCO4)cc3)cc2)C1` (stereo unspecified) to `O=[N+]([O-])c1ccc(C2C3C(c4ccccc4)=NC4(CCCCC4)N32)cc1` (stereo unspecified), the inhibition falls from 20.9% to 19.8%.

First: CC(C)N(CC#CCC1(O)c2ccccc2-c2ccccc21)C(C)C
Second: OC(Cn1c2ccccc2c2ccccc21)C[n+]1ccccc1 (stereo unspecified)
The inhibition of the first is higher: 2.06% for the first, 1.49% for the second.

Going from `Cc1nc2ccc(N3CCN(C)CC3)cc2nc1C` to `O=C1/C(=C\c2ccc3c(c2)OCO3)N2CCC1CC2`, the inhibition rises from 3.66% to 4.04%.

First: COP(=O)(OC)C(NC(=O)c1ccc(C)cc1)C(Cl)(Cl)Cl (stereo unspecified)
Second: CCOC(=O)C(O)(c1ccc(N=Cc2ccccc2O)c(C)c1)C(F)(F)F (stereo unspecified)
The inhibition of the first is lower: -7.25% for the first, -7.14% for the second.

First: CNC(=S)N/N=C1\C2CN3CCN(C2)CC1(c1ccccc1)C3
Second: Cc1ccc(Cn2nnnc2CN2CCC(n3nnc4ccccc43)CC2)cc1
The inhibition of the first is lower: -5.87% for the first, 4.28% for the second.

Going from `CCc1nnc(NS(=O)(=O)c2ccc(N=Cc3c(O)n(-c4ccccc4)c(=O)[nH]c3=O)cc2)s1` to `O=C(COc1ccc2ccccc2c1)N1CCN(Cc2ccncc2)CC1`, the inhibition rises from -1.81% to 44.3%.

Work on `Cc1cccc2c(CCN)c[nH]c12` yielded an inhibition of 0.35%.
